# Measured values as given in PubChem BioAssay AID1159580 (chemical genetic matrix, 2015).
# In all, about 5,500 compounds went through this assay and about 2,000 (36%) were called active. Another 18% or so got no clear call; they are omitted. The list shows a part of the results. A number with no mark means an inactive call. No stated cut-off is given here; in the data, active means normalized growth mostly below about 0.91 (no sharp cut-off); inconclusive means no clear call, values can overlap the other calls; inactive means mostly above about 0.92.
# Assay: chemical genetic growth profiling, strain panel (AID 1159580);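 further: tested at 20 µM; growth read once vehicle control cultures reached saturation at 30 °C; 1 = growth at the plate median or of vehicle wells; lower values mean less growth of the strain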
# Conditions: growth OD
structure (smiles),measurement,setting,value
O=c1oc2ccccc2c(O)c1Cc1c(O)c2ccccc2oc1=O,normalized growth,"S. cerevisiae deletion strains, locus YJR066W, strain TOR1, hits give low values",0.859
same,normalized growth,"S. cerevisiae deletion strains, locus YKL009W, strain mrt4, hits give low values",0.944
same,normalized growth,"S. cerevisiae deletion strains, locus YKL068W, hits give low values",0.959
same,normalized growth,"S. cerevisiae deletion strains, locus YKL085W, strain MDH1 (second series), hits give low values",0.923 (active)
same,normalized growth,"S. cerevisiae deletion strains, locus YKL085W, strain MDH1, hits give low values",0.923 (active)
same,normalized growth,"S. cerevisiae deletion strains, locus YKL160W, strain elf1, hits give low values",1.01
same,normalized growth,"S. cerevisiae deletion strains, locus YKR001C, strain vps1, hits give low values",0.962
same,normalized growth,"S. cerevisiae deletion strains, locus YKR026C, strain gcn3, hits give low values",1.02
same,normalized growth,"S. cerevisiae deletion strains, locus YKR091W, strain srl3, hits give low values",0.999
same,normalized growth,"S. cerevisiae deletion strains, locus YLL001W, strain dnm1, hits give low values",1.03
same,normalized growth,"S. cerevisiae deletion strains, locus YLL026W, hits give low values",0.996
same,normalized growth,"S. cerevisiae deletion strains, locus YLL041C, strain sdh2, hits give low values",0.987
same,normalized growth,"S. cerevisiae deletion strains, locus YLR027C, strain aat2, hits give low values",0.992
same,normalized growth,"S. cerevisiae deletion strains, locus YLR039C, strain RIC1, hits give low values",1.01
same,normalized growth,"S. cerevisiae deletion strains, locus YLR058C, strain SHM2, hits give low values",1
same,normalized growth,"S. cerevisiae deletion strains, locus YLR102C, strain apc9, hits give low values",0.964
same,normalized growth,"S. cerevisiae deletion strains, locus YLR113W, strain HOG1, hits give low values",0.965
same,normalized growth,"S. cerevisiae deletion strains, locus YLR221C, strain rsa3, hits give low values",0.994
same,normalized growth,"S. cerevisiae deletion strains, locus YLR258W, strain gsy2, hits give low values",1
same,normalized growth,"S. cerevisiae deletion strains, locus YLR262C, strain YPT6 (second series), hits give low values",0.975
same,normalized growth,"S. cerevisiae deletion strains, locus YLR262C, strain YPT6, hits give low values",1.01
same,normalized growth,"S. cerevisiae deletion strains, locus YLR268W, strain sec22, hits give low values",1
same,normalized growth,"S. cerevisiae deletion strains, locus YLR320W, strain mms22, hits give low values",0.989
same,normalized growth,"S. cerevisiae deletion strains, locus YLR330W, strain CHS5, hits give low values",0.993
same,normalized growth,"S. cerevisiae deletion strains, locus YLR342W, strain FKS1 (second series), hits give low values",1.03
same,normalized growth,"S. cerevisiae deletion strains, locus YLR342W, strain FKS1, hits give low values",1
same,normalized growth,"S. cerevisiae deletion strains, locus YLR357W, strain rsc2, hits give low values",1.01
same,normalized growth,"S. cerevisiae deletion strains, locus YLR370C, strain arc18, hits give low values",1
same,normalized growth,"S. cerevisiae deletion strains, locus YLR371W, strain rom2, hits give low values",0.968
same,normalized growth,"S. cerevisiae deletion strains, locus YLR384C, strain iki3, hits give low values",1
same,normalized growth,"S. cerevisiae deletion strains, locus YLR418C, strain cdc73, hits give low values",0.948
same,normalized growth,"S. cerevisiae deletion strains, locus YML016C, strain PPZ1, hits give low values",1
same,normalized growth,"S. cerevisiae deletion strains, locus YML032C, strain rad52, hits give low values",0.986
same,normalized growth,"S. cerevisiae deletion strains, locus YML120C, strain ndi1, hits give low values",1.02
same,normalized growth,"S. cerevisiae deletion strains, locus YML124C, strain tub3, hits give low values",0.961
same,normalized growth,"S. cerevisiae deletion strains, locus YMR058W, strain fet3, hits give low values",1
same,normalized growth,"S. cerevisiae deletion strains, locus YMR078C, strain ctf18, hits give low values",0.958
same,normalized growth,"S. cerevisiae deletion strains, locus YMR125W, strain sto1, hits give low values",1.02
same,normalized growth,"S. cerevisiae deletion strains, locus YMR129W, hits give low values",1.01
same,normalized growth,"S. cerevisiae deletion strains, locus YMR205C, strain PFK2, hits give low values",1
same,normalized growth,"S. cerevisiae deletion strains, locus YMR223W, strain ubp8, hits give low values",0.953
same,normalized growth,"S. cerevisiae deletion strains, locus YMR231W, strain pep5, hits give low values",1
same,normalized growth,"S. cerevisiae deletion strains, locus YMR307W, strain GAS1, hits give low values",0.947
same,normalized growth,"S. cerevisiae deletion strains, locus YNL067W, strain RPL9B, hits give low values",0.987
same,normalized growth,"S. cerevisiae deletion strains, locus YNL071W, strain lat1, hits give low values",1.02
same,normalized growth,"S. cerevisiae deletion strains, locus YNL128W, strain TEP1, hits give low values",0.998
same,normalized growth,"S. cerevisiae deletion strains, locus YNL153C, strain GIM3, hits give low values",1
same,normalized growth,"S. cerevisiae deletion strains, locus YNL183C, strain NPR1, hits give low values",0.949
same,normalized growth,"S. cerevisiae deletion strains, locus YNL209W, strain ssb2, hits give low values",0.999
same,normalized growth,"S. cerevisiae deletion strains, locus YNL233W, strain BNI4, hits give low values",1
same,normalized growth,"S. cerevisiae deletion strains, locus YNL248C, strain rpa49, hits give low values",1.05
same,normalized growth,"S. cerevisiae deletion strains, locus YNL250W, strain rad50, hits give low values",0.958
same,normalized growth,"S. cerevisiae deletion strains, locus YNL271C, strain bni1, hits give low values",0.942
same,normalized growth,"S. cerevisiae deletion strains, locus YNL298W, strain CLA4, hits give low values",0.932
same,normalized growth,"S. cerevisiae deletion strains, locus YNL307C, strain MCK1, hits give low values",0.973
same,normalized growth,"S. cerevisiae deletion strains, locus YNL322C, strain KRE1 (second series), hits give low values",0.98
same,normalized growth,"S. cerevisiae deletion strains, locus YNL322C, strain KRE1, hits give low values",0.987
same,normalized growth,"S. cerevisiae deletion strains, locus YNR049C, strain mso1, hits give low values",0.996
same,normalized growth,"S. cerevisiae deletion strains, locus YNR052C, strain pop2, hits give low values",0.97
same,normalized growth,"S. cerevisiae deletion strains, locus YOL012C, strain htz1",1.21
same,normalized growth,"S. cerevisiae deletion strains, locus YOL147C, strain pex11, hits give low values",0.961
same,normalized growth,"S. cerevisiae deletion strains, locus YOR001W, strain rrp6, hits give low values",0.997
same,normalized growth,"S. cerevisiae deletion strains, locus YOR061W, strain CKA2, hits give low values",1
same,normalized growth,"S. cerevisiae deletion strains, locus YOR069W, strain VPS5, hits give low values",0.99
same,normalized growth,"S. cerevisiae deletion strains, locus YOR070C, strain gyp1, hits give low values",1
same,normalized growth,"S. cerevisiae deletion strains, locus YOR080W, strain dia2, hits give low values",1
same,normalized growth,"S. cerevisiae deletion strains, locus YOR083W, strain WHI5, hits give low values",0.968
same,normalized growth,"S. cerevisiae deletion strains, locus YOR106W, strain vam3, hits give low values",1.04
same,normalized growth,"S. cerevisiae deletion strains, locus YOR136W, strain idh2, hits give low values",0.988
same,normalized growth,"S. cerevisiae deletion strains, locus YOR144C, strain elg1, hits give low values",0.968
same,normalized growth,"S. cerevisiae deletion strains, locus YOR184W, strain ser1, hits give low values",0.978
same,normalized growth,"S. cerevisiae deletion strains, locus YOR231W, strain MKK1, hits give low values",0.954
same,normalized growth,"S. cerevisiae deletion strains, locus YOR265W, strain rbl2, hits give low values",1
same,normalized growth,"S. cerevisiae deletion strains, locus YOR270C, strain vph1, hits give low values",1.06
same,normalized growth,"S. cerevisiae deletion strains, locus YOR290C, strain snf2, hits give low values",1.01
same,normalized growth,"S. cerevisiae deletion strains, locus YOR316C, strain cot1, hits give low values",0.968
same,normalized growth,"S. cerevisiae deletion strains, locus YPL051W, strain arl3, hits give low values",1
same,normalized growth,"S. cerevisiae deletion strains, locus YPL078C, strain atp4, hits give low values",1.02
same,normalized growth,"S. cerevisiae deletion strains, locus YPL106C, strain sse1, hits give low values",0.952
same,normalized growth,"S. cerevisiae deletion strains, locus YPL240C, strain hsp82, hits give low values",0.997
same,normalized growth,"S. cerevisiae deletion strains, locus YPL241C, strain CIN2, hits give low values",0.987
same,normalized growth,"S. cerevisiae deletion strains, locus YPL256C, strain CLN2, hits give low values",0.914
same,normalized growth,"S. cerevisiae deletion strains, locus YPR119W, strain clb2, hits give low values",0.966
same,normalized growth,"S. cerevisiae deletion strains, locus YPR141C, strain kar3, hits give low values",0.948
same,normalized growth,"S. cerevisiae deletion strains, locus YPR163C, strain tif3, hits give low values",0.958
same,normalized growth,"S. cerevisiae deletion strains, locus YPR167C, strain met16, hits give low values",0.958
same,normalized growth,"S. cerevisiae deletion strains, strain wtn01, hits give low values",0.978
same,normalized growth,"S. cerevisiae strains, strain wild type, hits give low values",0.998
